Results filed as inconclusive are left out. Entries that show only a call come without a potency. Calls of active or inactive are those of the source. The call rests on the fitted dose curve; in most records, active means well fitted cell-killing curve with a large enough effect in the repeat runs; inconclusive means weak or mixed curves, or effect the other way; inactive means flat fitted curve, though single readings scatter.
Assay: cAMP Responsive Elements (CRE) small molecule agonists, cell-based qHTS assay: qHTS cell viability counter screen (AID 2060914);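 further: viability read after 3 h of compound exposure; nearly all actives have a fitted effect of over 50% in size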
Conditions: CRE-bla HEK293T viability, CellTiter-Glo luminescence, 5 h; series mostly up to 92.4 µM
Source text: National Center for Advancing Translational Sciences [NCATS]
Division of Preclinical Innovation [DPI]
U.S. Environmental Protection Agency [EPA]
National Institutes of Environmental Health Sciences [NIEHS]
National Toxicology Program [NTP]
U.S. Food and Drug Administration [FDA]
CREB (cyclic-AMP Responsive Element Binding Protein) is a cellular transcription factor. It binds to certain DNA sequences called cAMP Responsive Elements (CRE) and regulates the transcription of the genes. […] This cell line can be used to find agonists/antagonists of the cyclic AMP signaling pathway. The activation of the report gene under culture conditions can be detected by fluorescence intensity. This cell line has been used to screen the Tox21 10K compound library to identify agonists that induce oxidative stress. The cytotoxicity of the Tox21 compound library against the CRE-bla cell line was tested in parallel by measuring the cell viability using CellTiter-Glo assay (Promega, Madison, WI) in the same wells.
Tox21 Assay Protocol Summary:
CRE-bla Hek 293T cells were suspended in assay medium (DMEM containing 10% dialyzed FBS, 0.1 mM NEAA, 1 mM sodium pyruvate and 25 mM HEPES) and dispensed at 2,000 cells/5 uL /well into 1536-well black wall/clear bottom plates using a Multidrop Combi (ThermoFisher Scientific, Waltham, MA) dispenser. After the assay plates were incubated at 37 C/5% CO2 for 18 hrs, 23 nL of compounds dissolved in DMSO, positive controls or DMSO only was transferred to the assay plate by a pintool workstation (Kalypsys, San Diego, CA). After the plates were incubated at 37 C/5% CO2 for 3 hrs, 1 uL of LiveBLAzer B/G FRET substrate (Invitrogen, Carlsbad, CA) was added to each well using Bioraptr Flying Reagent Dispenser (FRD, Aurora Discovery, San Diego, CA). The plates were incubated at room temperature for 2 h, then fluorescence intensities were measured using an Envision plate reader (PerkinElmer, Shelton, CT) at Excitation 405nm, Emission 460nm and 530nm. The % activity was determined from the ratio of 460nm/530nm. For cell viability readout that measures cytotoxicity, 4 uL /well of CellTiter-Glo reagent was added into the assay plates using Bioraptr FRD. After 30 min incubation at room temperature, the luminescence intensity in the assay plates was measured using a ViewLux (PerkinElmer, Shelton, CT) plate reader.
Potency means the concentration at half of the fitted maximal effect.

| Compound | Potency |
| --- | --- |
| C=CC(=O)OCCCCCC(C)C | inactive |
| CCCCCCCCCCCCCCCC[n+]1ccccc1 | 47.9 µM (active) [middle of 4 runs] |
| CCC1(c2cccc(O)c2)CCCCN(C)C1 (stereo not given) | inactive |
| C=CC(=O)OCC(CC)CCCC (stereo not given) | inactive |
| Cc1ncc(CNC(=O)N(CCCl)N=O)c(N)n1 | inactive |
| CCC1(c2ccccc2)C(=O)NC(=O)NC1=O | inactive |
| CCBr | inactive |
| CC(C)(O)C(Cl)(Cl)Cl | inactive |
| CCCCCCCCCCCCCCCl | inactive |
| CCOP(=S)(OCC)OC(Cl)C(Cl)(Cl)Cl (stereo not given) | inactive |
| O=C(O)COc1cc(Cl)c(Cl)cc1Cl | inactive |
| COC(=O)c1ccccc1S(=O)(=O)NC(=O)N(C)c1nc(C)nc(OC)n1 | inactive |
| CCCCc1c(C)nc(NCC)[nH]c1=O | inactive |
| COC(=O)C(c1ccccc1)C1CCCCN1 (stereo not given) | inactive |
| CCCCCCCCCCCCCCCCCC(=O)O | inactive |
| CCN(CC)C(=O)/C(Cl)=C(\C)OP(=O)(OC)OC | inactive |
| O=[N+]([O-])c1ccc(Cl)c(Cl)c1 | inactive |
| O=C(NC(O)C(Cl)(Cl)Cl)NC(O)C(Cl)(Cl)Cl (stereo not given) | inactive |
| OCCCCO | inactive |
| C=CCc1ccc(OC)cc1 | inactive |

| Compound | Potency |
| --- | --- |
| Cc1ccc(C(=O)Cl)cc1 | inactive |
| CN1CCN(C(=O)O[C@H]2c3nccnc3C(=O)N2c2ccc(Cl)cn2)CC1 | inactive |
| COC(=O)N(OC)c1ccccc1COc1ccn(-c2ccc(Cl)cc2)n1 | 5.45 µM (active) |
| C=CCSSCC=C | inactive |
| OCC1CO1 (stereo not given) | inactive |
| CCOP(=S)(OCC)Oc1cc(-c2ccccc2)on1 | inactive |
| COC(=O)c1sccc1S(=O)(=O)NC(=O)Nc1nc(C)nc(OC)n1 | inactive |
| Nc1c(Cl)cc([N+](=O)[O-])cc1Cl | inactive |
| CCNc1nc(NC(C)C)nc(OC)n1 | inactive |
| CCCCC(C#N)(Cn1cncn1)c1ccc(Cl)cc1 (stereo not given) | inactive |
| Cc1c(F)c(F)c(COC(=O)C2C(/C=C(\Cl)C(F)(F)F)C2(C)C)c(F)c1F (stereo not given) | inactive |
| CSC(=O)c1c(C(F)F)nc(C(F)(F)F)c(C(=O)SC)c1CC(C)C | inactive |
| CC1=NNC(=O)N(/N=C/c2cccnc2)C1 | inactive |
| Clc1ccccc1 | inactive |
| O=NN1CCNCC1 | inactive |
| Nc1ccncc1 | inactive |
| COS(=O)(=O)c1ccc(C)cc1 | inactive |
| COP(=O)(NC(C)=O)SC (stereo not given) | inactive |
| FC(F)OC(F)(F)C(F)Cl (stereo not given) | inactive |
| CCOP(=S)(OCC)SCCSCC | inactive |

Reference: PubChem BioAssay (Tox21)
